# Experimental data taken from PubChem BioAssay (NCATS).
# Results filed as inconclusive are left out. A number with no mark means an inactive call. Activity calls are given as the source filed them. Calls come from the whole dose curve; as a rule, active = well fitted inhibition curve with a large enough effect; inconclusive = small, poorly fitted or top-dose-only effect; inactive = flat fitted curve, though single readings scatter.
# Legend:
# CRL-7250 = normal cell line; test: Cytotoxic Profiling of Annotated Libraries Using Quantitative High-Throughput Screening (AID 1296008); conditions: Five cell lines viability, CellTiter-Glo ATP luminescence, 48-72 h; max response: stronger effect = lower value; note: nearly all actives have a fitted effect of over 60% in size
# Procedure, shortened: (§1)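 Cytotoxicity was measured as CellTiter-Glo ATP luminescence, read after 10 min at room temperature. Compound treatment of the cells lasted 48 or 72 hr at 37 degrees Celsius in a qHTS format.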
# HEK293 = test: as above; conditions: Five cell lines viability, CellTiter-Glo ATP luminescence, 48-72 h; max response: stronger effect = lower value
# Procedure, shortened: as §1
# % is set by controls: 0 for no effect and ±100 for the full control effect; potency is the fitted concentration of half-maximal effect.
compound,measurement,setting,value
Cn1c(=O)cc(N2CCCC(N)C2)n(Cc2cc(F)ccc2C#N)c1=O (stereo not drawn),max response,CRL-7250,3.15%
same,max response,HEK293,-7.1%
O=C(O)C(O[C@@H]1O[C@H](CO[C@@H]2O[C@H](CO)[C@@H](O)[C@H](O)[C@H]2O)[C@@H](O)[C@H](O)[C@H]1O)c1ccccc1 (stereo partly drawn),max response,CRL-7250,-5.65%
same,max response,HEK293,-7.94%
CC(C)C(NC(=O)c1ccc2ccccc2n1)C(=O)NC(CC(=O)O)C(=O)COc1c(F)cccc1F (stereo not drawn),max response,CRL-7250,-6.89%
same,max response,HEK293,-1.52%
Nc1ncnc2c1ncn2CCNCCCCCO,outcome,CRL-7250,inactive
same,max response,HEK293,4.45%
COc1cc2c(NC3CCN(CC4CCCCC4)CC3)nc(N3CCCN(C(C)C)CC3)nc2cc1OCCCN1CCCCC1,Potency,CRL-7250,4.61 µM (active)
same,Potency,HEK293,3.26 µM (active)
O=C(O[C@H]1[C@@H]2C[C@@H]3OC[C@](O)([C@@H]1Cl)[C@H]2C(O[C@@H]1O[C@H](CO)[C@@H](O)[C@H](O)[C@H]1O)O3)c1ccc(O)c(O)c1 (stereo partly drawn),max response,CRL-7250,-7.93%
same,max response,HEK293,-2.09%
C=C(C(=O)O)[C@@H]1CC[C@@]2(C)CC[C@H](O)[C@@]2(C(C)=O)C1,outcome,CRL-7250,inactive
same,max response,HEK293,-2.38%
CCCC(=O)C1CCN(c2ncnc3c2CN(C(=O)c2ccc(-c4ccccc4)cc2)CC3)CC1,max response,CRL-7250,-7.29%
same,Potency,HEK293,18.4 µM (active)
COc1ccc(/C=C/C(=O)O[C@@H]2[C@@H](O)[C@@H](O)[C@H](O[C@@H]3C=C(CO)[C@H]4[C@H](O[C@@H]5O[C@H](CO)[C@@H](O)[C@H](O)[C@H]5O)OC=C[C@H]43)O[C@H]2C)cc1O,max response,CRL-7250,0.875%
same,max response,HEK293,-69.5%
